Data from PubChem BioAssay (EPA / NIEHS).
Where “and” joins values, the source holds several entries; their conditions need not be identical. Equal values may be shown once. The source holds several records for some structures; these can differ, active in one and inactive in another. Calls of active or inactive are those of the source. Rule for the calls: active = hit-call score of the fitted dose curve at least 0.9, where 1 is the maximum; inactive = score below 0.9.

How the values were obtained:
Decorin, DCN (gene 1634) = test: BSK_MyoF_Decorin: BioMAP Diversity Plus: MyoF Assay for Decorin Biomarker Activity (AID 2284265); conditions: primary human lung fibroblasts
Procedure, shortened: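 Human lung fibroblasts in the MyoF system were exposed to compound for 24 h, after which decorin was quantified by ELISA. Activity was fitted in the positive direction relative to DMSO negative control.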

KRT18 (gene 3875) = test: BSK_BF4T_Keratin818: BioMAP Diversity Plus: BF4T Assay for Keratin 818 Biomarker Activity (AID 2284266); conditions: primary human bronchial epithelial cells with fibroblasts
Procedure, shortened: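 Co-culture of human bronchial epithelial cells and dermal fibroblasts, chemical exposure 24 h. Keratin 8/18 measured by ELISA; positive-direction fit vs DMSO. SRB total protein run in parallel cultures for cytotoxicity.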

[1] = BSK_MyoF_SRB: Viability Assessment in the BioMAP Diversity Plus: MyoF Assay (AID 2284267); conditions: primary human lung fibroblasts;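 note: total protein by SRB absorbance in parallel cultures as cytotoxicity measure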
Procedure, shortened: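 Human lung fibroblasts dosed with chemical and assessed 24 h later for overt cytotoxicity in parallel cultures. Total protein quantified by sulforhodamine B staining (0.1% SRB after 10% TCA fixation), read at 560 nm, analysed in positive direction versus DMSO baseline.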

[2] = read-out: Matrix Metallopeptidase 1 (MMP1), MMP1 (gene 4312); test: BSK_MyoF_MMP1: BioMAP Diversity Plus: MyoF Assay for Matrix Metallopeptidase 1 (MMP1) Biomarker Activity (AID 2284268); conditions: primary human lung fibroblasts
Procedure, shortened: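 ELISA readout of MMP1 in primary human lung fibroblast cultures, 24 h post-dosing. Gain of signal versus DMSO vehicle control defines activity. Parallel SRB staining (0.1% after 10% TCA fixation, 560 nm) flags overt cytotoxicity.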

[3] = read-out: TIMP metallopeptidase inhibitor 1 (TIMP1), TIMP1 (gene 7076); test: BSK_MyoF_TIMP1: BioMAP Diversity Plus: MyoF Assay for TIMP metallopeptidase inhibitor 1 (TIMP1) Biomarker Activity (AID 2284269); conditions: primary human lung fibroblasts
Procedure, shortened: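 ELISA quantified TIMP-1 levels after 24 h dosing of primary human lung fibroblasts, with DMSO as baseline. Parallel SRB total protein staining (0.1% SRB after TCA fixation, 560 nm) flagged overt cytotoxicity.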

[4] = read-out: Matrix Metallopeptidase 1 (MMP1), MMP1 (gene 4312); test: BSK_BF4T_MMP1: BioMAP Diversity Plus: BF4T Assay for Matrix Metallopeptidase 1 (MMP1) Biomarker Activity (AID 2284270); conditions: primary human bronchial epithelial cells with fibroblasts
Procedure, shortened: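 Co-culture of human bronchial epithelial cells and dermal fibroblasts; MMP-1 levels measured by ELISA 24 hours after chemical dosing, relative to DMSO. Cytotoxicity checked in parallel cultures by SRB total-protein staining.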

[5] = read-out: Matrix Metallopeptidase 3 (MMP3), MMP3 (gene 4314); test: BSK_BF4T_MMP3: BioMAP Diversity Plus: BF4T Assay for Matrix Metallopeptidase 3 (MMP3) Biomarker Activity (AID 2284271); conditions: primary human bronchial epithelial cells with fibroblasts
Procedure, shortened: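 Co-culture of human bronchial epithelial cells and dermal fibroblasts dosed 24 h; MMP-3 measured by ELISA, positive-direction fit versus DMSO. Cytotoxicity tracked by SRB total-protein staining (560 nm) in parallel cultures.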

[6] = read-out: Plasminogen Activator Inhibitor-1 (PAI1), SERPINE1 (gene 5054); test: BSK_BF4T_PAI1: BioMAP Diversity Plus: BF4T Assay for Plasminogen Activator Inhibitor-1 (PAI1) Biomarker Activity (AID 2284273); conditions: primary human bronchial epithelial cells with fibroblasts
Procedure, shortened: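 Co-culture of human bronchial epithelial cells and dermal fibroblasts exposed to compound for 24 h. PAI-1 measured by ELISA; activity fitted in positive direction versus DMSO. Parallel SRB staining assessed overt cytotoxicity.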

[7] = BSK_BF4T_SRB: Viability Assessment in the BioMAP Diversity Plus: BF4T Assay (AID 2284274); conditions: primary human bronchial epithelial cells with fibroblasts;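 for AC50: total cell protein by sulforhodamine B staining as a cytotoxicity measure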
Procedure, shortened: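 Co-culture of human bronchial epithelial cells and dermal fibroblasts (BioMAP BF4T) exposed 24 h. Total protein by sulforhodamine B staining (0.1% SRB after 10% TCA fixation, 560 nm) in parallel cultures; fitted vs DMSO.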

[8] = read-out: Tissue plasminogen activator (tPA), PLAT (gene 5327); test: BSK_BF4T_tPA: BioMAP Diversity Plus: BF4T Assay for Tissue plasminogen activator (tPA) Biomarker Activity (AID 2284272); conditions: primary human bronchial epithelial cells with fibroblasts
Procedure, shortened: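 tPA level quantified by ELISA at 24 h post-treatment in bronchial epithelial/dermal fibroblast co-cultures, gain of signal scored against DMSO baseline. Parallel cultures stained with 0.1% SRB (560 nm) to flag overt cytotoxicity.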

Measured: AC50

OCC(F)(F)C(F)(F)C(F)(F)F
not listed: [8]
inactive: all other assays above

O=S(=O)(OCCOC(F)(F)F)C(F)(F)F
not listed: [3]
inactive: all other assays above

OCC(F)(F)C(F)(F)C(F)(F)C(F)F
inactive: Decorin, DCN (gene 1634) | KRT18 (gene 3875) | [1] | [2] | [4] | [5] | [6] | [7]
active: Decorin, DCN (gene 1634) 5.95 µM

CCCCCCCCC(F)(F)C(F)(F)C(F)(F)C(F)(F)C(F)(F)C(F)(F)F
not listed: [8]
inactive: all other assays above

C=CC(F)(F)C(F)(F)C(F)(F)C(F)(F)C(F)(F)C(F)(F)C(F)(F)C(F)(F)C=C
not listed: [8]
inactive: all other assays above

O=C(O)C(F)(F)C(F)(F)C(F)(F)C(F)(F)F
not listed: [8]
inactive: all other assays above

FC(F)(F)C(F)(F)C(F)(F)C(F)(F)C(F)(F)C(F)(F)C(F)(F)C(F)(F)F
not listed: [8]
inactive: all other assays above

FC1CC(F)(F)C(F)(F)C1(F)F (stereo not drawn)
not listed: [8]
inactive: all other assays above

C=CC(=O)OCC(F)(F)C(F)(F)C(F)(F)C(F)(F)C(F)(F)C(F)(F)C(F)(F)F
not listed: [8]
inactive: all other assays above

O=C(O)C(F)(F)C(F)(F)C(F)(F)C(F)(F)C(F)(F)C(F)(F)C(F)(F)C(F)(F)C(F)(F)C(F)(F)C(F)(F)C(F)(F)C(F)(F)F
inactive: Decorin, DCN (gene 1634) | KRT18 (gene 3875) | [1] | [2] | [3] | [4] | [5] | [6] | [7]
active: [5] 1.68 µM

FC(F)(F)C(F)(F)CNCC(F)(F)C(F)(F)F
not listed: [8]
inactive: all other assays above

FC(F)(F)C(F)(F)C(F)(F)C(F)(F)C(F)(F)C(F)(F)C(F)(F)I
active: [1] 4.81 µM and 4.71 µM | [2] 2.4 µM and 2.55 µM
not listed: [3]
inactive: all other assays above

O=S(=O)(O)C(F)(F)C(F)(F)C(F)(F)C(F)(F)C(F)(F)C(F)(F)C(F)(F)F
inactive: Decorin, DCN (gene 1634) | KRT18 (gene 3875) | [1] | [2] | [4] | [5] | [6] | [7]
active: [5] 15.6 µM

O=C(O)C(F)(F)C(F)(F)C(F)(F)C(F)(F)C(F)(F)C(F)(F)C(F)(F)C(F)(F)C(F)(F)C(F)F
inactive: Decorin, DCN (gene 1634) | [2] | [4] | [5]
active: KRT18 (gene 3875) 22.7 µM and 30 µM | [1] 21.3 µM and 21.9 µM | [4] 49.7 µM | [5] 30 µM | [6] 39.7 µM and 30 µM | [7] 41.7 µM and 40.8 µM
